Bioassay records: PubChem BioAssay, National Center for Advancing Translational Sciences (NCATS)
Hits are enriched below; roughly 0.93% of the tested compounds scored in any of these assays.
FBPA coupling cs = counter-screen for Giardia aldolase inhibitors: coupling enzyme system; activity change, negative = inhibition, % at 58.2 µM, hits read low; coupling enzyme system counterscreen, AmpLite Red fluorescence; 0.67% of 290,000 active; AID 2472; in the data active = activity change below about -30%
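Compounds tested against the coupling enzymes alone at 57.5 uM final; readout was AmpLite Red fluorescence (525/598 nm) after 20 min at RT.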
TRb-SRC2 inh = inhibitors of human thyroid hormone receptor beta-SRC2 interaction | P10828 | TRbeta-SRC2 peptide binding, fluorescence polarization; receptor liganded with 1 µM T3 | Potency, µM (top dose mostly 106 µM), for inactives: at the top dose activity change, negative = inhibition, most hits filed as inhibitors | 0.065% of 280,000 active; active = well fitted inhibition curve with a large enough effect; inconclusive = small, poorly fitted or top-dose-only effect, or effect the other way;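 note: potency is the fitted concentration of half-maximal effect; plate controls were bound peptide for no effect and peptide without receptor for full effect; nearly all actives have a fitted effect of over 50% in size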
Target sequence (P10828 whole entry, looked up): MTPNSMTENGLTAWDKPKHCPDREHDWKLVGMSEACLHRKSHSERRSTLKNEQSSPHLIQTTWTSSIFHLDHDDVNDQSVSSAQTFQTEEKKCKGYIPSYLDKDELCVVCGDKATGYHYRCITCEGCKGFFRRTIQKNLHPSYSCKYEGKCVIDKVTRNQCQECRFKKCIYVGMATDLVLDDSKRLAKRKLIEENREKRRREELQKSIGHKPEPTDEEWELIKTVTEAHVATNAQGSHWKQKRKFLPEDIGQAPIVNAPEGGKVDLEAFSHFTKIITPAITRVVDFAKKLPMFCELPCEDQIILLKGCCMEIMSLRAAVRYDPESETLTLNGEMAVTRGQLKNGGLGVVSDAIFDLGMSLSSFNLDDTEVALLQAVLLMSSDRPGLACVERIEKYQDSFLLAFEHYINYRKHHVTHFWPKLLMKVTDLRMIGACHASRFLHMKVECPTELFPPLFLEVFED
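Assay buffer: 20 mM Tris-HCl, 100 mM NaCl, 10% glycerol, 1 mM EDTA, 0.01% NP-40, 1 mM DTT, 1 uM T3, 5% DMSO; TRb LBD 0.6 uM, Texas Red SRC2 20 nM; FP after 5 hr.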
TR SRC2 fluor cs = counter-screen for TRb-SRC2 inhibitors: fluorescence interference; Potency, µM (titrated, usually from 106 µM), inactives show at the highest dose fluorescence change, negative = quenching; TRb/SRC2 Texas Red total fluorescence interference; 0.29% of 280,000 active; active = well fitted curve in either direction with a large enough effect; inconclusive = small, poorly fitted or top-dose-only effect; note: potency is the fitted concentration of half-maximal effect
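Flags fluorescent or light-absorbing compounds by total fluorescence, S + 2P, at 555 nm excitation and 632 nm emission. Mixture: 20 nM Texas Red SRC2 peptide, 0.6 uM human TRb LBD, 1 uM T3, 5% DMSO; compound exposure 5 h at ambient temperature.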
RGS12 GoLoco inh = inhibitors of human Gai1-RGS12 GoLoco interaction (red fluorophore) | P63096 | Gai1:RGS12 GoLoco peptide FP, rhodamine, 10 min | Potency, µM (series often up to 61.6 µM), inactives show top-dose activity, negative = inhibition, most hits filed as inhibitors | 0.44% of 230,000 active; active = well fitted inhibition curve with a large enough effect, not every such curve was filed as active; inactive = no such curve, though single readings can be large or run the other way; note: potency is the fitted concentration of half-maximal effect; nearly all actives have a fitted effect of over 30% in size
Starred values were filed as active, the others as inactive; ! = not active in a repeat; [ ] = remark or other dose. Unless noted, % is set by controls: 0 for no effect and ±100 for the full control effect.

CCC(=O)N(C)/C=C1\Sc2ccccc2C1=O was read as TRb-SRC2 inh -1%, TR SRC2 fluor cs -6% and RGS12 GoLoco inh 41%.
Cc1cccc(S(=O)(=O)c2cn(Cc3ccc(F)cc3)c3cc(N4CCCCC4)c(F)cc3c2=O)c1 was read as TRb-SRC2 inh -2% and TR SRC2 fluor cs 0%.
Screening CCOC(=O)c1c(S(=O)(=O)NCC(=O)N2CCN(c3cccc(Cl)c3)CC2)c(C)n(C)c1C returned TRb-SRC2 inh -23% and TR SRC2 fluor cs 0.35µM*[quencher].
Screening Cc1ccc(S(=O)(=O)Oc2cccc(/C=N/Nc3ccc(C(=O)O)cc3)c2)cc1 returned FBPA coupling cs -41*, TRb-SRC2 inh 5%, TR SRC2 fluor cs -4% and RGS12 GoLoco inh -3%.
CN(C)c1ccc(NC(=O)Cn2c(SCc3ccc(F)cc3)nc3cccnc32)cc1 was read as TRb-SRC2 inh -2% and TR SRC2 fluor cs 1%.
`CC(C)c1ccc(C(C)C)cc1` gave TRb-SRC2 inh 4%[201 µM] and TR SRC2 fluor cs -3%[201 µM].
Screening O=C1C=CC2=C3c4cc(O)c(O)cc4CC3(O)COC2=C1O (configuration not stated) returned FBPA coupling cs -38*!, TRb-SRC2 inh 6%, TR SRC2 fluor cs inconclusive and RGS12 GoLoco inh 2.5µM*.
For Cc1nn(CCCC(=O)NCc2ccc(F)cc2)c(=O)c2c1sc1ccccc12 the results were TRb-SRC2 inh 0% and TR SRC2 fluor cs 1%.
`CC[C@@H](C(=O)[C@@H](C)[C@@H](O)[C@H](C)CCc1ccc(C)c(O)c1C(=O)O)[C@H]1O[C@](CC)([C@H]2CC[C@](O)(CC)[C@H](C)O2)C[C@@H]1C` gave FBPA coupling cs 2.
For NN(c1ccccc1)c1ccccc1 the results were TRb-SRC2 inh -2%[201 µM] and TR SRC2 fluor cs 0%[201 µM].
For Cc1ccc(NC2=C(N3CCCCC3)C(=O)c3ccccc3C2=O)cc1 the results were FBPA coupling cs -45*, TRb-SRC2 inh 6% and TR SRC2 fluor cs -3%.
`O=C(Nc1nnc(C(F)(F)F)s1)c1ccc(Br)s1` gave FBPA coupling cs -34*, TRb-SRC2 inh 4%, TR SRC2 fluor cs -8% and RGS12 GoLoco inh -7%.
For Cc1cc(C(=O)N/N=C/c2ccc(O)c(O)c2O)c(C)n1-c1ccccc1 the results were FBPA coupling cs -33*, TRb-SRC2 inh 6%, TR SRC2 fluor cs -1% and RGS12 GoLoco inh 35%.
Screening CC1=CC(C)(C)Nc2ccc(OC(=O)CN3C(=O)c4cccc5cccc(c45)C3=O)cc21 returned FBPA coupling cs -54*, TRb-SRC2 inh -28%, TR SRC2 fluor cs -8% and RGS12 GoLoco inh -3%.
[N-]=[N+]=Nc1nc2c(N)ncnc2n1C1OC(CO)C(O)C1O (configuration not stated) was read as FBPA coupling cs 1, TRb-SRC2 inh 1%, TR SRC2 fluor cs -11% and RGS12 GoLoco inh -4%.
`CCn1cc(C(=O)Nc2ccc(C(C)C)cc2)c2cc(OC)c(OC)cc2c1=O` gave TRb-SRC2 inh 3% and TR SRC2 fluor cs 0%.
Screening CC(C)OCC1CO1 (configuration not stated) returned TRb-SRC2 inh -4%, TR SRC2 fluor cs -1% and RGS12 GoLoco inh 25µM*.
O=C(O)/C=C/C(=O)Nc1ccc(OC(F)(F)F)cc1 was read as FBPA coupling cs -2, TRb-SRC2 inh -4%, TR SRC2 fluor cs -6% and RGS12 GoLoco inh -3%.
Screening O=C(NCC(c1cccnc1)N1CCc2ccccc21)c1ccc(F)cc1 (configuration not stated) returned TRb-SRC2 inh inconclusive and TR SRC2 fluor cs 0.079µM*[quencher].
For COc1ccccc1N1CCN(C(=O)c2cc3c(=O)oc4ccc(C)cc4c3s2)CC1 the results were TRb-SRC2 inh -9% and TR SRC2 fluor cs inconclusive.
